# Assay results reported in PubChem BioAssay AID602243 (Broad Institute, 2012).
# The list shows a part of the results. Values without a mark were called inactive. How the calls were made is not given here.
# Assay: V. cholerae lux activation without autoinducers – BH1578 luxS cqsA deficient, cherry-pick, plate reader, dose response (AID 602243)
# Conditions: V. cholerae BH1578 lux reporter, luminescence, 6 h; series mostly up to 50 µM; activation: at the top concentration
row,SMILES,activation [%]
1,COc1ccc(Cl)cc1NC(=O)CN(C)C(=O)CNC(=O)C12CC3CC(CC(C3)C1)C2,-0.645
2,NC(=O)c1nsc(C(=O)N(CC(=O)NCc2ccc(F)cc2)Cc2ccco2)c1N,0.105
3,CCN(CC(=O)NCc1ccc(Cl)cc1)C(=O)CSc1ccccc1,1.79
4,Cc1onc(-c2ccccc2)c1C(=O)N1CCOCC1,0.2
5,COc1ccccc1CCNC(=O)C(=O)NCCC1CCCCN1S(=O)(=O)c1cccs1 (stereo not given),-0.142
6,CCCn1nnnc1NCc1ccc(OC)cc1,1100
7,CCOC(=O)C1(CCOc2ccccc2)CCN(Cc2cc(OC)cc(OC)c2)CC1,0.196
8,Cc1cccc(C(=O)OCC(=O)NCC(C)C)c1O,1270
9,COCCn1nnnc1CN1CCC(NC(=O)Nc2cccc(OC)c2)CC1,0.222
10,COc1ccc(Cl)cc1NC(=O)COC(=O)c1ccc(Br)o1,1.99
11,CCN(CC)c1nc(-c2ccccc2)cc(C(F)(F)F)c1C#N,0.082
12,NNC(=O)c1nnn(-c2nonc2N)c1CN1CCCC1,227
13,COc1ccc(OCc2cn3c(C)cc(C)nc3n2)cc1,327
14,COc1ccc(N(CC(=O)NC2CCCCC2)C(=O)CNC(=O)c2ccco2)c(OC)c1,0.776
15,O=C(Cc1ccc2c(c1)CCCC2)Nc1ccccc1Cl,20.6
16,CC(C)CC(=O)N1CCN(Cc2ccccc2Br)CC1,0.219
17,O=C(CN1CCC(O)(c2cccc(C(F)(F)F)c2)CC1)NCCc1ccccc1,217
18,COc1ccc(S(=O)(=O)N2CCN(c3cnccn3)CC2)cc1,-0.115
19,COc1ccc(CNc2nnnn2C)cc1,0.987
20,O=C(NCCS(=O)(=O)N1CCN(c2ccccc2)CC1)c1ccco1,0.155
